From PubChem BioAssay (EPA / NIEHS)
Inconclusive results are not listed. Calls of active or inactive are those of the source. The calls were made as follows, unless noted: active = hit-call score of the fitted dose curve at least 0.9, where 1 is the maximum; inactive = score below 0.9.

Columns and labels:
[1] = CCTE_Harrill_HTTr_Viability_MCF7: CCTE's 6-hour Cell Viability Assessment for the High-Throughput Transcriptomics (HTTr) Platform, in MCF-7 cells cultured in DMEM + 10% fetal bovine serum, Harrill Lab (AID 2284010)
Outline: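 Eight-point concentration series, six-hour exposure. Propidium iodide exclusion imaged to assess membrane integrity as a cytotoxicity readout; bidirectional fitting was done with DMSO as negative control and activity baseline.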

[2] = CCTE_Harrill_HTTr_Apoptosis_MCF7: CCTE's 6-hour Apoptosis Assessment for the High-Throughput Transcriptomics (HTTr) Platform, in MCF-7 cells cultured in DMEM + 10% fetal bovine serum, Harrill Lab (AID 2284011)
Outline: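 MCF-7 cells in DMEM + 10% FBS exposed 6 h to chemicals over an eight-point dilution series. Caspase-3/7 activation imaged by high-content CellEvent Green staining; fitted bidirectionally versus DMSO.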

[3] = CCTE_Harrill_HTTr_CellCount_MCF7: CCTE's Cell Proliferation Assessment for the High-Throughput Transcriptomics (HTTr) Platform, Harrill Lab (AID 2284012; active = hit-call score of the fitted dose curve at least 0.9, where 1 is the maximum;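 also: count of Hoechst-stained nuclei per well by high-content imaging in MCF-7 cells; cells exposed to compound for six hours; intended direction is loss of nuclei count meaning fewer cells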)
Outline: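 For this full-screen endpoint, MCF-7 cultures received eight compound dilutions for six hours. Well nuclei counts from Hoechst imaging were analyzed relative to DMSO.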

Measured: outcome

FC(F)(F)c1ccc(OCCCOc2c(Cl)cc(OCC=C(Cl)Cl)cc2Cl)nc1
inactive: [1] | [2] | [3]
